Where “and” joins values, the source holds several entries; their conditions need not be identical. Equal entries are not always repeated. Results filed as inconclusive are left out. Calls of active or inactive are those of the source. Unless noted, calls follow the shape of the dose curve; as a rule, active = well fitted curve in the direction sought with a large enough effect; inconclusive = small, poorly fitted or top-dose-only effect, or another doubt; inactive = no such curve, though single readings can be large; an effect the other way counts as inactive or inconclusive.

For ten compounds, Potency, outcome and IC50 (viability decrease) results are on record in PubChem BioAssay (NCATS).

Experiment [1] can be described thus: qHTS assay to identify small molecule inhibitors of chordoma cells - UCH-1 (AID 1259355). Also: nearly all actives have a fitted effect of over 55% in size. Summed up:
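800 cells/well, overnight attach; compounds pinned at 15 concs, then auranofin/camptothecin/doxorubicin/rubitecan/topotecan combo added; 48hr 37 C, 5% CO2; CellTiter-Glo, 30min RT, luminescence.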
Background: In qHTS, concentration-response curves come from the screen itself.

The nature of experiment [2]: qHTS assay to identify small molecule inhibitors of chordoma cells - UCH-2 (AID 1259356).
Experiment [3] in a line: P-glycoprotein substrates identified in KB-3-1 adenocarcinoma cell line, qHTS therapeutic library screen (AID 1346986). Also: nearly all actives have a fitted effect of over 60% in size. The conditions noted are these: KB-3-1 parental cells viability, CellTiter-Glo, 72 h; at 44.5 µM (top of the series) unless noted. Summed up:
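Viability read by CellTiter-Glo after 72 h compound exposure in dose-response of KB-3-1 and KB-8-5-11 (P-gp-high) cells. Hits needed AC50 < 10 uM, >50% maximum response and curve class -1.1 to -2.4. Cherry-picks retested ± tariquidar, including pcDNA/MDR-19 HEK-293 pair.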

Experiment [4] is described as follows: P-glycoprotein substrates identified in KB-8-5-11 adenocarcinoma cell line, qHTS therapeutic library screen (AID 1346987). Also: nearly all actives have a fitted effect of over 65% in size. Also: potency is read from the fitted curve at half-maximal effect. Summed up: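 Compounds are pinned in dose-response onto KB-8-5-11 cells (500 cells/well, colchicine-free medium) and left 72 h at 37 degree C. CellTiter-Glo luminescence then yields AC50 values.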
The nature of experiment [5]: Natriuretic polypeptide receptor (hNpr1) antagonism - Pilot counterscreen GloSensor control cell line (AID 1347045; calls by dose curve). Summed up:
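Control counterscreen: luciferase cGMP-biosensor HEK293 cells (no Npr1) received compound for 30 min at room temperature after GloSensor substrate loading. Luminescence was measured before and 20 min after soluble guanylyl cyclase activation by 50 uM nitroprusside.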

In experiment [6] the target is Atrial natriuretic peptide receptor 1 (Homo sapiens) (UniProt P16066). As to the kind of experiment: Natriuretic polypeptide receptor (hNpr1) antagonism - Pilot screen (AID 1347049; calls by dose curve;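 also: HEK293 cells with hNpr1 and GloSensor cGMP luciferase stimulated by 0.1 nM hNppA; agonist-evoked cGMP luminescence read 20 min after hNppA addition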). Summed up:
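Receptor antagonism read as cGMP-dependent luminescence in hNpr1/pGS-40F HEK293 cells: pre-read after 30 min compound exposure, post-read 20 min after hNppA agonist at 0.1 nM final, all at room temperature, protected from light; A-71915 titration as control.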

In experiment [7] the target is Atrial natriuretic peptide receptor 2 (Homo sapiens) (UniProt P20594). Put plainly: Natriuretic polypeptide receptor (hNpr2) antagonism - Pilot subtype selectivity assay (AID 1347050; calls by dose curve). Summed up:
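Antagonist mode: compounds (LOPAC1280, seven 1:5 dilutions) added 30 min before 1 nM hNppC stimulation of hNpr2-HEK293 cGMP-sensor cells; luminescence read before and 20 min after agonist at ambient temperature.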

Experiment [8] is described as follows: NS1 protein of Zika virus - qHTS assay to identify small molecule inhibitors in human HEK 293 cells (AID 1347053). Also: nearly all actives have a fitted effect of over 55% in size. Summed up:
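In this cell-based screen, HEK 293 cultures received compound for one hour before Zika MR766 at MOI = 0.5. NS1 was quantified 24 hours later by TR-FRET, normalized to virus-free wells and infected wells.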

The target of experiment [9] is T1, Tyrosine-protein phosphatase non-receptor type substrate 1 (Homo sapiens) + Leukocyte surface antigen CD47 (Homo sapiens) (UniProt P78324+Q08722). Put plainly: CD47-SIRPalpha protein protein interaction - LANCE assay qHTS validation (AID 1347057; active = well fitted curve in the direction sought with a large enough effect in the signal ratio, with a control signal flat, not every such curve was filed as active; the % refers to the signal ratio). Summed up: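 Inhibition of soluble CD47/SIRPalpha ectodomain association by titrated compounds, measured as 665/615 nm time-resolved FRET ratio after sequential 30 min room-temperature incubations.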
T1 sequence (P78324 whole entry, looked up, the tested form may be a part): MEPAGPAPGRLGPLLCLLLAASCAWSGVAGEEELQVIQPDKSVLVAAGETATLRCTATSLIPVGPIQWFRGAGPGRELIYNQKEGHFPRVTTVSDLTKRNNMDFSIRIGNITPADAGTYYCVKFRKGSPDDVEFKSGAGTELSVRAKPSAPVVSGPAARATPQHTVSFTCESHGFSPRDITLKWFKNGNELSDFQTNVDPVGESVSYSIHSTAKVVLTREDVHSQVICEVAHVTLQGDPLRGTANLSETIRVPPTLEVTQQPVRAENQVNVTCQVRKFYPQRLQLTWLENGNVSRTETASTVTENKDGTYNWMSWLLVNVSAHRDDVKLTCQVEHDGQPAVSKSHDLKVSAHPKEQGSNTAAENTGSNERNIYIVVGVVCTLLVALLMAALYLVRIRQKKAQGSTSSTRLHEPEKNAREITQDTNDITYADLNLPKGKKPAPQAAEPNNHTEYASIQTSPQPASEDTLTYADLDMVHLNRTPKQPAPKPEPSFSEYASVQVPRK
T1 sequence (Q08722 whole entry, looked up, the tested form may be a part): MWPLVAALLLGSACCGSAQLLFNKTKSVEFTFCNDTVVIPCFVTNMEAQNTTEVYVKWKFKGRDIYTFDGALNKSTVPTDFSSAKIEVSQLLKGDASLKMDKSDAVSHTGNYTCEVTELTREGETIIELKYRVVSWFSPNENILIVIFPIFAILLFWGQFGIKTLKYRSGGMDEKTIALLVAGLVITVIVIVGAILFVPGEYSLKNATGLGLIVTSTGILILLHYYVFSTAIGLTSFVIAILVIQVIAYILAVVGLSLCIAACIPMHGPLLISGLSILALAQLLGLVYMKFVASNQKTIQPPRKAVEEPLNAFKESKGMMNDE
Background: TR-FRET usually uses a lanthanide donor and a delayed reading to cut background.

In experiment [10] the target is T1, Tyrosine-protein phosphatase non-receptor type substrate 1 (Homo sapiens) + Leukocyte surface antigen CD47 (Homo sapiens). Put plainly: CD47-SIRPalpha protein protein interaction - HTRF assay qHTS validation (AID 1347058; active = well fitted curve in the direction sought with a large enough effect in the signal ratio, not every such curve was filed as active; the % refers to the signal ratio). Summed up: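 Soluble extracellular domains (6His-CD47, Avi-tag-biotinylated SIRPalpha) in PBS pH 7.4 with 0.05% IGEPAL CA-630. Compounds were preincubated 30 min at RT with CD47 and anti-His-Eu, then SIRPalpha and SAV-XL665 were added. TR-FRET 665/615 ratio.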

Experiment [11] has the same target. Put plainly: CD47-SIRPalpha protein protein interaction - Alpha assay qHTS validation (AID 1347059).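 Also: bead proximity luminescence from CD47 binding SIRPalpha after compound preincubation with SIRPalpha.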 Summed up:
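AlphaScreen signal between CD47-His (12.5 nM) and biotin-SIRPalpha (25 nM) soluble extracellular domains, bead-captured via Ni-NTA and streptavidin. Compounds, in 7-point titrations, met SIRPalpha 30 min before CD47; PBS pH 7.4 with 0.05% IGEPAL.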

Experiment [12] has as its target Parathyroid hormone/parathyroid hormone-related peptide receptor (Homo sapiens) (UniProt Q03431). As to the kind of experiment: qHTS for PTHR1 Agonists: Optimization Screen against the NCGC LOPAC library (AID 1347079).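 Also: GloSensor cAMP luminescence in HEK-293 GP2 cells expressing human PTHR1 with IBMX.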 Summed up:
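HEK-293 GP2 cells, PTHR1 + GloSensor cAMP; 3000 cells/well, o/n. Luciferin + IBMX 0.5mM each (stock), 1 hr 37C. Cpd titration, 1 hr 37C. Lum after 15 min RT. Ctrl M-PTH(1-15) top 10uM.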

Experiment [13] in a line: qHTS of pediatric cancer cell lines to identify multiple opportunities for drug repurposing: Primary screen for TC32 cells (AID 1347089). Also: nearly all actives have a fitted effect of over 60% in size. Also: potency is read from the fitted curve at half-maximal effect. Summed up:
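TC32 cells, 500-1,000/well in growth medium, compound-treated 48 h at 37 °C; viability from CellTiter-Glo luminescence. Primary screen: MIPE 11-point (0.78 nM–46 µM final), NPC 8-point (0.59 nM–46 µM final); confirmatory at 11-point dilutions.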

Experiment [14] in a line: qHTS of pediatric cancer cell lines to identify multiple opportunities for drug repurposing: Primary screen for DAOY cells (AID 1347090). Also: nearly all actives have a fitted effect of over 55% in size. Summed up: (§1)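 Cell viability, CellTiter-Glo luminescence; 500-1,000 cells/well, 8- or 11-point titration, 48 h compound exposure at 37 degrees C, 5% CO2. Controls: DMSO neutral, bortezomib 2.3 µM final as positive.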
Experiment [15] can be described thus: qHTS of pediatric cancer cell lines to identify multiple opportunities for drug repurposing: Primary screen for SJ-GBM2 cells (AID 1347091). Summed up:
as §1

A short description of experiment [16]: Identifying Small Molecule Inhibitors of Pancreatic Cancer Stem Cells (A2780, Spheroid) (AID 1259357).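 Also: compound exposure lasted 48 h before the ATP luminescence read.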 Summed up:
(§2)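 Endpoint: ATP-based luminescence, 48 h drug exposure. Bortezomib at 9.2 uM final as full-kill control; DMSO vehicle as negative control; activity normalized between vehicle and cell-free wells.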

A short description of experiment [17]: Identifying Small Molecule Inhibitors of Pancreatic Cancer Stem Cells (SN12C, Adherent) (AID 1259358).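 Also: cell survival measured after 48 h of compound exposure.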 Summed up: (§3)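 Cytotoxicity read by CellTiter-Glo luminescence after 48 h compound exposure at 37C; percent activity scaled between DMSO-treated cells and cell-free wells. Spheroid formats used cells pre-formed 14 days in stem cell media on hydrogel.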
Experiment [18] can be described thus: Identifying Small Molecule Inhibitors of Pancreatic Cancer Stem Cells (SN12C, Spheroid) (AID 1259360). Summed up:
as §2

Experiment [19] is described as follows: Identifying Small Molecule Inhibitors of Pancreatic Cancer Stem Cells (A278, Adherent) (AID 1259361). Also: nearly all actives have a fitted effect of over 35% in size. Summed up:
as §3

Parathyroid hormone/parathyroid hormone-related peptide receptor (Homo sapiens), sequence (Q03431 whole entry, looked up): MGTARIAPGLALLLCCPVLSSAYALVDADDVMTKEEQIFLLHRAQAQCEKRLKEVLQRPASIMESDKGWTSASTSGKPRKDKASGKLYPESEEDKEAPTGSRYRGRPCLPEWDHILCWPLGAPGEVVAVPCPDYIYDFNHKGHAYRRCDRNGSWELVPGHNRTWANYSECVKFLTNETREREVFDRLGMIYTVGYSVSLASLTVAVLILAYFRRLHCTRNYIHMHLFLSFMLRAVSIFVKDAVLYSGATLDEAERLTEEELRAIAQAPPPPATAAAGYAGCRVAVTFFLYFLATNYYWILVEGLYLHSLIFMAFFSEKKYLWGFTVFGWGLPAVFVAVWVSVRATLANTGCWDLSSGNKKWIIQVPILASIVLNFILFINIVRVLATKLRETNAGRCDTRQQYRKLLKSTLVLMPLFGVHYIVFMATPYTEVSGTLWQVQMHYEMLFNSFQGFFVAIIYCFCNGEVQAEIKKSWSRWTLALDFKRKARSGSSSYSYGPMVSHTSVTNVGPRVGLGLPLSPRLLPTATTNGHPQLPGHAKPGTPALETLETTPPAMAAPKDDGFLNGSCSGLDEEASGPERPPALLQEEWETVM
Atrial natriuretic peptide receptor 2 (Homo sapiens), sequence (P20594 whole entry, looked up): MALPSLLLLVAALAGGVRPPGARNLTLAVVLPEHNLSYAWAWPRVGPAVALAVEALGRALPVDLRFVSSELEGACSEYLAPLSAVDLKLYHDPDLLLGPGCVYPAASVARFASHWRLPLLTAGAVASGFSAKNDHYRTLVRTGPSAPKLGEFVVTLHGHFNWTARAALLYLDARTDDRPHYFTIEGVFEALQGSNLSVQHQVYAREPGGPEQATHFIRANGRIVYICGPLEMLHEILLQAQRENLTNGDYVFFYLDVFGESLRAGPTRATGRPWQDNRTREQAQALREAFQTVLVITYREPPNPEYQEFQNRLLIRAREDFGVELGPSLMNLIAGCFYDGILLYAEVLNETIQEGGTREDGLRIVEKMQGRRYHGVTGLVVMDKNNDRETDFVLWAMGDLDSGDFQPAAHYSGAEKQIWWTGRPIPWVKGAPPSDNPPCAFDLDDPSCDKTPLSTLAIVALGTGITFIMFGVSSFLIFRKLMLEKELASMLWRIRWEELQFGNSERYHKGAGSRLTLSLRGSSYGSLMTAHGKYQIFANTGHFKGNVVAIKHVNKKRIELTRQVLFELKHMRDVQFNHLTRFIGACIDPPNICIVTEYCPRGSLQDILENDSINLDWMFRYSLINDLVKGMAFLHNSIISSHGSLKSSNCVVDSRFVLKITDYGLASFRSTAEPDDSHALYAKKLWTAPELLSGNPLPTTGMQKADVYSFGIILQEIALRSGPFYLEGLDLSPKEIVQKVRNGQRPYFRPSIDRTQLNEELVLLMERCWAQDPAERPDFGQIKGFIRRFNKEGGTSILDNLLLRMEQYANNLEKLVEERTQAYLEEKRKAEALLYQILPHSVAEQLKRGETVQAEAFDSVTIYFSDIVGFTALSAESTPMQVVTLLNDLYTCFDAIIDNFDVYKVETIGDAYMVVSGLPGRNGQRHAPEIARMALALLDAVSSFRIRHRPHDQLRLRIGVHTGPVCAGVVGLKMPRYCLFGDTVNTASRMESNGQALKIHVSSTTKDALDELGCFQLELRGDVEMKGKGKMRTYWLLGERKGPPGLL
Atrial natriuretic peptide receptor 1 (Homo sapiens), sequence (P16066 whole entry, looked up): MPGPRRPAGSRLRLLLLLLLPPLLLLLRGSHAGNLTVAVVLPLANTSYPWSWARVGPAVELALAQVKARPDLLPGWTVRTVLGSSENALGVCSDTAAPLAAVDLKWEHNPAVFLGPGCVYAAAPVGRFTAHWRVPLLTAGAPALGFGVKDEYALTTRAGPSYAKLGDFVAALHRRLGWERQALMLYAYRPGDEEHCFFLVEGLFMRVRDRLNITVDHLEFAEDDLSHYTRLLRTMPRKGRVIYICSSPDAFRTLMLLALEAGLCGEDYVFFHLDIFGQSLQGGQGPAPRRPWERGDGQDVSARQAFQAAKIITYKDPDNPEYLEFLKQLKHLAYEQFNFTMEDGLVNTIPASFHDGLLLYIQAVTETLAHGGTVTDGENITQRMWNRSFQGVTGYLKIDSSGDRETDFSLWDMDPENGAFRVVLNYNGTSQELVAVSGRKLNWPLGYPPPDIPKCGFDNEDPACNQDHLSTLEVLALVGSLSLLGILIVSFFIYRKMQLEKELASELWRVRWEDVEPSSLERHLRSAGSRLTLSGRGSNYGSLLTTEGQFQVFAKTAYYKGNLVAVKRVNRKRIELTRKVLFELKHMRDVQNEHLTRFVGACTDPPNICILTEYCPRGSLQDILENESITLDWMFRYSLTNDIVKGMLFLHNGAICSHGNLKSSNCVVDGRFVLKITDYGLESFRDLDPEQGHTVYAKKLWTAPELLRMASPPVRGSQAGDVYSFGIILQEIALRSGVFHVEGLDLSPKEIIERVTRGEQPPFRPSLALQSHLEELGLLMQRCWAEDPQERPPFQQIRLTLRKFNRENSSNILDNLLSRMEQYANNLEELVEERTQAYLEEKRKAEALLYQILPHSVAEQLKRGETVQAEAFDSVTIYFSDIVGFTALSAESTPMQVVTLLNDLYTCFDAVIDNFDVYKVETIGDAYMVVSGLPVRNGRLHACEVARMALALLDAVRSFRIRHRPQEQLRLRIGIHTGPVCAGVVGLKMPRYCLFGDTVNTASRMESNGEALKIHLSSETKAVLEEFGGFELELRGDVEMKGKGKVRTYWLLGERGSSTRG

Consider `CCN(CC)CCNC(=O)c1cc(Cl)c(N)cc1OC`, for which the Potency entry in experiment [1], in experiment [4], in [7], in experiment [8], in [12] and in experiment [13] was “inactive” each time. Also, the Potency entry in [14] and in experiment [15] was “inactive” in each case. The compound was classed as inactive in experiment [2], in [3], in experiment [5], in experiment [6], in experiment [9] and in experiment [10]. Moreover, the outcome in experiment [11] was inactive.
Consider `CSc1ccc2c(c1)C(N1CCN(C)CC1)Cc1ccccc1S2` (stereo not drawn), for which the Potency result in experiment [1], in experiment [4], in experiment [12] and in experiment [14] was “inactive” each time. In addition, the call in [2], in [6], in experiment [9] and in [10] was inactive.
With `NC1CCN(c2cccc(Cl)n2)CC1`, the Potency result in experiment [1], in experiment [4], in experiment [7], in [8], in experiment [12] and in experiment [13] was “inactive” throughout. Besides, the Potency result in experiment [14] and in experiment [15] was “inactive” each time. For the same compound, the compound was called inactive in [2], in [5] and in [6].
`C[C@@H]1CCN(C(=O)[C@H](CCCN=C(N)N)NS(=O)(=O)c2cccc3c2NC[C@H](C)C3)[C@@H](C(=O)O)C1`: the Potency entry in experiment [1], in [4], in experiment [8], in experiment [13], in [14] and in [15] was “inactive” throughout. Moreover, in experiment [2], the compound was classed as inactive.
Consider `CS(=O)(=O)c1ccc([C@@H](O)[C@@H](CF)NC(=O)C(Cl)Cl)cc1`, for which the Potency entry in [1], in experiment [4], in experiment [8], in experiment [13], in experiment [14] and in experiment [15] was “inactive” in each case. Also, the result in [2] was inactive.
Turning to `CC(=O)O[C@@]12CO[C@@H]1C[C@H](O)[C@@]1(C)C(=O)[C@H](O)C3=C(C)[C@@H](OC(=O)[C@H](O)[C@@H](NC(=O)OC(C)(C)C)c4ccccc4)C[C@@](O)([C@@H](OC(=O)c4ccccc4)[C@H]21)C3(C)C`, the Potency result in experiment [1] and in experiment [8] was “inactive” throughout. Further, the call in experiment [2], in experiment [16], in [17] and in experiment [18] was inactive. The IC50 (viability decrease) result in experiment [19] was “inactive”. Moreover, the Potency was 6.51 µM (active) and 4.11 µM (active) in experiment [4]; 2.6 nM (active) in experiment [13].
On to `C[C@@H]1C[C@H]2[C@@H]3C[C@H](F)C4=CC(=O)C=C[C@]4(C)[C@@]3(F)[C@@H](O)C[C@]2(C)[C@@]1(O)C(=O)CO`, for which the Potency result in experiment [1], in experiment [4], in [8], in [13], in [14] and in [15] was “inactive” in each case. For the same compound, the result in experiment [2] and in experiment [3] was inactive.
Take `C[C@@H]1CN(c2c(F)c(F)c3c(=O)c(C(=O)O)cn(C4CC4)c3c2F)C[C@H](C)N1`: the Potency entry in experiment [1], in [4], in [8], in [13], in experiment [14] and in experiment [15] was “inactive” each time. In addition, the outcome in [2] was inactive. In experiment [3], the outcome is “inactive [at 9.29 µM]”.
Turning to `Nc1ncnc2c1ncn2[C@@H]1O[C@H](CO)[C@@H](O)[C@H]1O`, the Potency entry in experiment [1], in experiment [4], in experiment [7], in experiment [8], in [12] and in experiment [14] was “inactive” in each case. Further, in [15], the Potency result is “inactive”. In addition, the result in [2], in experiment [5], in experiment [6], in [9], in experiment [10] and in experiment [11] was inactive.
With `Nc1ccc(S(=O)(=O)NC(=O)c2ccccc2)cc1`, the Potency result in [1], in [4], in experiment [8], in [13], in experiment [14] and in experiment [15] was “inactive” throughout. Besides, in [2], the outcome was inactive.
